Screens from PubChem.
An excerpt weighted towards active compounds, which were near 7.1% of everything screened.
Lassa entry = Lassa virus entry inhibition. Lassa virus pseudotyped entry inhibition, cell-based qHTS. Potency, µM (series often up to 49.2 µM), most hits filed as inhibitors. AID 720533. 18,000 compounds, 4.1% hits
MARV entry inh = inhibitors of Marburg virus binding or entry into cells | 18,000 compounds, 6.5% hits | Marburg virus pseudotype entry/binding inhibition, cell-based | Potency, µM (titrated, usually from 49.2 µM), hits mostly inhibitors
Hits are given with their value; 0 = inactive; ? = inconclusive; - = not tested or not shown; ! = not confirmed by another sample; [ ] = remark or other dose. Calls come from the whole dose curve; tested in HEK293 cells.

SMILES	Lassa entry	MARV entry inh
CC(C)CON=C1C[C@@H](O)[C@@H](O)[C@@H]2[C@H]3C(=O)N(C[C@@H]4CCCO4)C(=O)[C@@H]3CC[C@@H]12	0[8.59 µM]	0[8.59 µM]
c1ccc2sc(N3CCN(Cc4ccc5c(c4)OCO5)CC3)nc2c1	0	0
C#CCCCON=C1C[C@@H](O)[C@H](O)[C@H]2[C@@H]3C(=O)N(Cc4ccc5c(c4)OCO5)C(=O)[C@@H]3CC[C@@H]12	0[8.59 µM]	0[8.59 µM]
C[C@H]1CC[C@]2(NC1)O[C@H]1C[C@H]3[C@@H]4CC[C@H]5C[C@@H](O[C@@H]6O[C@H](CO)[C@H](O[C@@H]7O[C@H](CO)[C@@H](O)[C@H](O[C@@H]8OC[C@@H](O)[C@H](O)[C@H]8O)[C@H]7O[C@@H]7O[C@H](CO)[C@@H](O)[C@H](O)[C@H]7O)[C@H](O)[C@H]6O)CC[C@]5(C)[C@H]4CC[C@]3(C)[C@H]1[C@@H]2C	14.1µM	4.47µM
CC(C)(C)NCC(O)c1ccc(O)c(CO)c1 (stereo not given)	0	0
Cc1ncc2c(c1CNC(=O)c1ccccc1F)CCN(C(=O)c1[nH]c3ccc(Cl)cc3c1C)C2	10µM	?
COP(=S)(OC)Oc1ccc(S(N)(=O)=O)cc1	0	0
CCC[C@H]1CN(c2ccccc2)C(=O)[C@H]1CC(=O)Nc1ccc(OC)cc1	0	0
Cc1ccc(-c2ccc(C(=O)NCc3ccc(Cl)cc3)o2)c2ccccc12	?	0
CCCCCCN1C[C@H](O)[C@@H](n2cc(C3CC3)nn2)C[C@H]1c1ccc(C)cc1	0	?
Cc1cc2nc3ccc(=[N+](C)C)cc-3sc2cc1N	22µM	13µM
CC(C)C[C@H]1C(=O)N2CCC[C@@H]2[C@]2(O)O[C@](NC(=O)[C@H]3C=C4c5cccc6[nH]c(Br)c(c56)C[C@H]4N(C)C3)(C(C)C)C(=O)N12	0	0
O=C(NCc1ccccc1)c1ccc(-c2ccccc2C(F)(F)F)o1	11.2µM	0
COC(=O)C[C@](O)(CCCC(C)(C)O)C(=O)O[C@@H]1C(OC)=CC23CCCN2CCc2cc4c(cc2[C@H]13)OCO4 (stereo not given in full)	22.4µM	?
O=[N+]([O-])c1ccc(-c2nc(-c3ccc(F)cc3)c(-c3ccncc3)[nH]2)cc1	0	11.2µM
O=C1CCCC=C1C(CCc1ccccc1)OC(=O)c1ccc(Br)cc1 (stereo not given)	0[8.59 µM]	0[8.59 µM]
CCCCC1C(=O)N(c2ccccc2)N(c2ccc(O)cc2)C1=O (stereo not given)	?	0
COC[C@@H](O)[C@H]1OCc2ccccc2[C@@H]1C=Cc1ccccc1	0[8.59 µM]	0[8.59 µM]
CCCCC(C=O)NC(=O)C(CC(C)C)NC(=O)OCc1ccccc1 (stereo not given)	0	?
O=C(C=Cc1ccccc1)Nc1cccc(C(=O)N2CCCC2)c1	0	0
CC[N+](CC)(CC)CCC(O)(c1ccccc1)C1CCCCC1 (stereo not given)	0	0
COC(=O)[C@@H]1[C@@H](c2ccccc2)NC(=O)N(Cc2ccccc2)[C@@H]1C	0[8.59 µM]	0[8.59 µM]
C=C1Cc2c(Cl)cc3[nH]c4c5c3c2[C@@]2(O)[C@@H]1C[C@@H]2C(C)(C)O[C@H]5[C@@H]1CC[C@@]2(O)[C@@]35O[C@@H]3[C@@H](O)[C@@H](C(=O)O)O[C@H]5CC[C@]2(C)[C@@]41C	28µM	?
CCC1CN2CCc3cc(OC)c(OC)cc3C2CC1CC1NCCc2cc(OC)c(OC)cc21 (stereo not given)	5.62µM	5.01µM
CCCSc1cc(OC)c(CCN)cc1OC	?	22µM
SMILES	Lassa entry	MARV entry inh
COC(=O)CC=C[C@@H](C)[C@@H](C=NO[C@H](C)c1cn([C@@H]2COC[C@@H]2O)nn1)N[S+](=O)([O-])c1ccc(C)cc1	0[8.59 µM]	0[8.59 µM]
Nc1nc(Cl)nc2c1ncn2C1OC(CO)C(O)C1F (stereo not given)	2.51µM	2.82µM
COc1cc(C(=O)OC2C[C@H]3CC[C@@H](C2)N3C)ccc1O (stereo not given in full)	0	0
C=C(C)C1CC23C(=O)[C@]4(C(=O)c5ccccc5)C[C@@]5(C)CCC(CC2C1(C)C)(C4=O)[C@@]35OC (stereo not given in full)	0[8.59 µM]	0[8.59 µM]
CC(C)=CCN1C(=O)[C@@]2(CC(C)=C[C@@H](COCc3ccccc3)O2)c2ccccc21	-	0[8.59 µM]
CCCNCC(O)COc1ccccc1C(=O)CCc1ccccc1 (stereo not given)	?	7.08µM
CO[C@]1(C)C[C@H]2O[C@]1(C)n1c3ccccc3c3c4c(c5c6ccccc6n2c5c31)C(=O)N(C)C4	0	0
CC12CCC3c4ccc(O)cc4CCC3C1CCC2O (stereo not given)	?	0
NC[C@@H]1O[C@H](C23CC4CC(CC(C4)C2)C3)Cc2c1ccc(O)c2O	?	12.6µM
C=C/C(=C/C(=O)C[C@H](C)C[C@@H](C)CC[C@H](O)[C@H](C)C(=O)C[C@@H](O)[C@H](C)[C@@H](C)OC(=O)C[C@@H](O)C1=C(C)C(=O)OC1=O)CC	2µM	2.5µM
C[C@H](N)[C@H](O)c1ccc(O)c(O)c1	?	5.01µM
CC[C@]1(O)CC2CN(CCc3c([nH]c4ccccc34)[C@@](C(=O)OC)(c3cc4c(cc3OC)N(C)[C@H]3[C@@](O)(C(N)=O)[C@H](O)[C@]5(CC)C=CCN6CC[C@]43[C@@H]65)C2)C1 (stereo not given in full)	0	?
COc1ccc(C(=O)N(Cc2cc3cccc(C)c3nc2N(C)C)CC2CCCO2)cc1 (stereo not given)	0	0
NCCCCCCNS(=O)(=O)c1cccc2c(Cl)cccc12	?	17.8µM!
COc1ccc([C@]23Cc4cc(C#N)ccc4[C@H](O2)c2c(c4ccc(OC)cc4oc2=O)O3)cc1	0[8.59 µM]	?
CC(C)(C)c1ccc(S(=O)(=O)/C=C\C#N)cc1	35µM	16µM
CN(C)CCN1C(=O)c2ccccc2N(C)c2ccccc21	?	35.5µM!
CC(=O)CCC(=O)N1CCC(n2c(C3CCCO3)nc3cc(C(F)(F)F)ccc32)CC1 (stereo not given)	0	0
O=C(NC1CC1)c1ccc(NC(=O)C2CCC2)cc1	0	0
O=C1NC(=S)NC(=O)C1C(=O)Nc1ccccc1	0	0
C[C@@H]1O[C@@H](O[C@H]2C[C@@H](O)[C@]3(CO)[C@H]4[C@H](O)C[C@]5(C)[C@@H](C6=CC(=O)OC6)CC[C@]5(O)[C@@H]4CC[C@]3(O)C2)[C@H](O)[C@H](O)[C@H]1O	0.032µM	?
C[C@@H](O)[C@H]1C(=O)N2C(C(=O)[O-])=C(SC3Cn4cnc[n+]4C3)[C@H](C)[C@H]12 (stereo not given in full)	0	0
COC(=O)C1(C)C2CC(C)C(c3ccccc32)N1C(=O)C(F)(F)F (stereo not given)	-	0[8.59 µM]
O=C(OCc1cn([C@@H]2CN(C(=O)c3cccs3)[C@@H](c3ccc(Cl)cc3)C[C@@H]2O)nn1)c1ccccc1	0	0
CC1(C)CN(CCc2ccccc2)C(=O)[C@@H]1CC(=O)Nc1ccccc1	0	0
SMILES	Lassa entry	MARV entry inh
COC1=CC2C(=O)C(C(c3ccccc3)C2C)C1(O)c1cccc(OC)c1 (stereo not given)	0[8.59 µM]	0[8.59 µM]
CCOC(=O)Nc1ccc2c(c1)N(C(=O)CN(C)C)c1ccccc1CC2	?	40µM
NS(=O)(=O)c1cccc(N=Cc2c(O)[nH]c3ccccc23)c1	0	?
O=C(CCl)c1ccc(Cl)cc1Cl	13µM	8.9µM
Cc1cccc(CNc2nc(-c3cccc(NS(C)(=O)=O)c3)nc3ccccc23)c1	0	?
CCOC(=O)NN=C1C[C@@H](O)[C@@H](O)[C@@H]2[C@H]3C(=O)N(c4cccc(Oc5ccccc5)c4)C(=O)[C@@H]3CC[C@@H]12	0[8.59 µM]	0[8.59 µM]
CC(C)=CCCC(C)=CCON=C1C[C@@H](O)[C@@H](O)[C@@H]2[C@H]3C(=O)N(c4cccc(Oc5ccccc5)c4)C(=O)[C@@H]3CC[C@H]12	0[8.59 µM]	0[8.59 µM]
CNC(=O)c1cccc(C#Cc2cncnc2Nc2ccc(OCc3cccc(F)c3)c(Cl)c2)c1	-	2.5µM
CC1OC(=O)C(C(C)C)NC(=O)C(C(C)C)OC(=O)C(C(C)C)NC(=O)C(C)OC(=O)C(C(C)C)NC(=O)C(C(C)C)OC(=O)C(C(C)C)NC(=O)C(C)OC(=O)C(C(C)C)NC(=O)C(C(C)C)OC(=O)C(C(C)C)NC1=O (stereo not given)	0.13µM	89µM
OC[C@@H]1O[C@H](OC2[C@@H](O)[C@@H](O)C(O)O[C@@H]2CO)[C@H](O)[C@@H](O)[C@@H]1OC1O[C@H](CO)[C@@H](O)[C@H](O)[C@@H]1O (stereo not given in full)	0	0
COC(=O)[C@H](C=C[C@H](C)Cc1cc(Br)cc(OCc2ccccc2)c1OC)OCc1ccccc1	0[8.59 µM]	0[8.59 µM]
